Screening results: PubChem BioAssay, National Center for Advancing Translational Sciences (NCATS)
Shiga inhibitor = Shiga toxin inhibition; Vero cells, Shiga toxin protein synthesis inhibition reporter; inhibition, % at 38.7 µM; 290,000 compounds, 9.2% hits; AID 2315; in the data active = inhibition mostly above about 28%, no sharp cut-off; inactive = mostly below about 43%; note: 0% is about no effect
Giardia FBPA inh = Giardia lamblia aldolase inhibition; A8B2U2; purified Giardia FBPA; Potency, µM (series often up to 59.6 µM), for the others: at the top dose activity, negative = inhibition, usual class: inhibitors; 290,000 compounds, 0.71% hits; AID 2451; note: potency is the fitted concentration of half-maximal effect; % is set by controls: 0 for no effect and ±100 for the full control effect; nearly all actives have a fitted effect of over 55% in size
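Giardia FBPA (40 nM reagent) was preincubated 10 min at RT with compound (up to 57.5 uM final), then substrate plus GAPDH/TPI/NAD/arsenate coupling system with diaphorase/resazurin was added; resorufin fluorescence (525/598 nm) was read after 20 min.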
TbPYK inhibitor = blocks Trypanosoma brucei pyruvate kinase; Q57TT1; TbPYK enzyme, Kinase-Glo Plus ATP luminescence, 45 min; Potency, µM (top dose mostly 76.8 µM), for the others: top-dose activity, negative = inhibition, most hits filed as inhibitors; 410,000 compounds, 0.12% hits; AID 624173; note: potency is the fitted concentration of half-maximal effect; % is set by controls: 0 for no effect and ±100 for the full control effect; nearly all actives have a fitted effect of over 50% in size
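Luminescence from Kinase-Glo Plus, added after a 45-minute room-temperature reaction, served as the end-point read-out. The enzyme and substrate were preincubated with compound before ADP (130 uM final) initiated turnover. Concentration-effect curves came from normalized qHTS data.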
RE007 growth inh = less growth of the S. pombe RE007 Vpr strain; S. pombe RE007 Vpr strain, BacTiter-Glo ATP luminescence, 24 h; Potency, µM (highest dose often 92.2 µM), for the others: at the highest dose activity change, negative = less growth, hits mostly inhibitors; 360,000 compounds, 0.21% hits; AID 651644; active = well fitted falling curve with a large enough effect; inconclusive = small, poorly fitted or top-dose-only effect; inactive = no such curve, though single readings can be large or run the other way; note: potency is the fitted concentration of half-maximal effect; % is set by controls: 0 for no effect and ±100 for the full control effect; nearly all actives have a fitted effect of over 50% in size
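Fission yeast strain RE007, carrying one chromosomally integrated HIV-1 vpr copy, was seeded at OD 0.01 in PMG+AL medium with 23 nL pinned compound. After 24 h at 30 °C and 99% humidity, viability was read by BacTiter-Glo luminescence.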
LmPK inhibitor = blocks Leishmania mexicana pyruvate kinase activity. Q27686. purified LmPK, Kinase-Glo ATP luminescence, 1 h. Potency, µM (series often up to 57.5 µM), without a hit: top-dose activity change, negative = inhibition, hits mostly inhibitors. 290,000 compounds, 0.37% hits. AID 1721; note: potency is the fitted concentration of half-maximal effect; % is set by controls: 0 for no effect and ±100 for the full control effect
Target sequence (Q27686 whole entry, looked up): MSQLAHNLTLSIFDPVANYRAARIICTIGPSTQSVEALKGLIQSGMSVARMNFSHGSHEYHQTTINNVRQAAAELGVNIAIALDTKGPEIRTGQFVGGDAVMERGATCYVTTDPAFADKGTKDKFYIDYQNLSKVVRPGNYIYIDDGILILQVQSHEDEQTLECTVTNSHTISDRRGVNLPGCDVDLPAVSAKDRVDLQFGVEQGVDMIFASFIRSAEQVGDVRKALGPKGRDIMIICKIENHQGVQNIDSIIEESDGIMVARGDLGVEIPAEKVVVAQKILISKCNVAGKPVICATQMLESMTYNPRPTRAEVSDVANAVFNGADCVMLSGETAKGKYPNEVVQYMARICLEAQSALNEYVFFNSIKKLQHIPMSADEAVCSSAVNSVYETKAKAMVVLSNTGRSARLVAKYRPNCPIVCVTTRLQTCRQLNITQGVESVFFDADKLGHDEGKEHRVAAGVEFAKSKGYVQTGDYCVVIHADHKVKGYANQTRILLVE
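Screened at intermediate enzyme activity to detect both inhibitors and activators: LmPK at 0.1 nM, with a 0.5 nM enzyme column as activation reference. PEP 0.5 mM, ADP 0.1 mM; ATP detected by luminescence after 1 h.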
CHX counter-1 = counter-screen for Shiga toxin inhibitors: cycloheximide protein synthesis inhibition; AID 2314; cell reporter, cycloheximide protein synthesis inhibition counterscreen; 300,000 compounds, 12% hits; max response, %; in the data active = max response mostly above about 13%, no sharp cut-off; inactive = mostly below about 14%; note: read at 38.3 µM for the half of the compounds with a filed dose; 0% is about no effect
CHX counter-2 = affects protein synthesis reporter in cycloheximide counter-screen. shares compounds with Shiga inhibitor. Cycloheximide counterscreen, protein synthesis reporter, Shiga toxin assay. Potency, µM (doses to about 38.3 µM), for the others: at the highest dose activity (activation), actives largely listed as activators. 510 compounds, 3% hits; calls by dose curve; note: potency is the fitted concentration of half-maximal effect; 0% is about no effect
The depositor's hits bear a star; ? = inconclusive; . = no result given; + = active, no number; ! = not confirmed by another sample. Shown is part of a subset that was picked to be rich in hits. Unless noted, calls come from the whole dose curve; as a rule, active = well fitted curve in the direction sought with a large enough effect; inconclusive = small, poorly fitted or top-dose-only effect, or another doubt; inactive = no such curve, though single readings can be large; an effect the other way counts as inactive or inconclusive.

SMILES | Shiga inhibitor | Giardia FBPA inh | TbPYK inhibitor | RE007 growth inh | LmPK inhibitor | CHX counter-1 | CHX counter-2
O=C(O)C/C(=C\c1cc(Br)cs1)c1nc2ccccc2o1 | 40* | 5% | -4% | 1% | 7% | 10 | 3%
Cc1ccc(NC(=O)c2ccc(Cn3cc(Br)cn3)o2)cc1 | 38* | 0% | 0% | 6% | 1% | 8 | 3%
CN(CC(=O)Nc1cccc(F)c1)C(=O)CCCN1C(=O)c2cccc3cccc(c23)C1=O | . | . | -9% | 2% | . | . | .
CSc1nc(SCCO)c2sc3nc(-c4ccco4)c4c(c3c2n1)CC(C)(C)OC4 | 81* | -11% | 13% | -24% | -1% | -5 | -2%
Cc1ccc(/C=C/C(=O)Nc2nnc(SCc3ccc(C#N)cc3)s2)o1 | -10 | 3% | -6% | 4% | -2% | -1 | .
Nc1c(Cl)ncnc1NCc1cccnc1 | 15 | -1% | 7% | 1% | 1% | -1 | .
Cc1cccc(C)c1-n1nnnc1C1c2ccccc2C(=O)N1CCCN1CCOCC1 (configuration not stated) | . | . | 2% | -5% | . | . | .
Clc1nssc1=Nc1ccccc1 | -3 | ? | ? | ? | -17% | 12 | .
CC(C)NS(=O)(=O)c1ccc(OCC(=O)Nc2ccccc2F)cc1 | 34* | 1% | 0% | 0% | -4% | 7 | 8%
Cn1ccnc1SCC(=O)c1ccc(F)cc1 | . | . | -5% | -5% | . | . | .
Cc1n[nH]c(C)c1CN(C)C(=O)c1cc(COc2ccc(F)c(F)c2)on1 | 11 | 1% | -9% | -4% | 9% | 10 | .
O=C1Cc2cc([N+](=O)[O-])ccc2N1c1c(Cl)cccc1Cl | 64* | -7% | 4% | -4% | 1% | -3 | -5%
CC(C)CNC(=O)c1noc2c1CCCC2 | 51* | -4% | 2% | ? | -1% | 9 | -1%
COC(=O)c1ccc(NC(=O)c2c(NCc3ccc(OC)c(OC)c3)sc3c2CCCC3)cc1 | . | . | -35% | . | . | . | .
O=C(/C(=C(/[O-])c1ccccc1)[n+]1ccccc1)c1ccc([N+](=O)[O-])cc1 | 0 | -9% | -5% | -15% | 3% | 5 | .
CC(C)Oc1ccc(C(=O)NC(Cc2c[nH]c3ccccc23)C(=O)NN)cc1 (configuration not stated) | 37* | 9% | -4% | 2% | 4% | 9 | 1%
CCC(=O)N1CCN(c2ccccc2NC(=O)c2ccc([N+](=O)[O-])o2)CC1 | 55* | -8% | -2% | -5% | -1% | 7 | ?
Cc1ccccc1-c1nnc(SCC#N)o1 | 33* | 0% | -4% | 1% | 4% | 10 | 1%
O=C1c2ccccc2CCCC12N=NCC2c1cccc2ccccc12 (configuration not stated) | 7 | -8% | 4% | -28% | -4% | -4 | .
COc1cc(OC)cc(C(=O)NC(=S)Nc2nc(-c3cc4ccccc4o3)cs2)c1 | -7 | -1% | 1% | -7% | 7% | -1 | .
CCOc1cc(/C=C2\C(=O)N(c3ccc(C(N)=O)cc3)N=C2C)ccc1OC(=O)c1cccs1 | 13 | -10% | -10% | -12% | 2% | 5 | .
COc1cc(O)c2c(c1)oc(=O)c1c3cc(O)c(O)cc3oc21 | 33* | ? | . | . | . | 21*! | 8%
Cn1nccc1C(=O)Nc1sc2c(c1C#N)CCCC2 | 16* | . | -4% | -8% | 1% | 16 | ?
CCOC(=O)C1CCCN(c2nc3ccccc3nc2C(C#N)C(=O)OCC)C1 (configuration not stated) | 133* | -15% | -5% | -6% | -1% | -1 | -3%
Cc1ccccc1-n1nc(CO)c(C(=O)NCc2cccs2)n1 | . | . | 3% | . | . | . | .
SMILES | Shiga inhibitor | Giardia FBPA inh | TbPYK inhibitor | RE007 growth inh | LmPK inhibitor | CHX counter-1 | CHX counter-2
C=CCN(C(=O)CSc1nc2c(sc3ccccc32)c(=O)n1CCN(CC)CC)c1ccccc1 | -25 | -5% | -12% | 2% | 11% | -8 | .
COc1ccc(NC(=O)NNC(=O)c2ccc3ccccc3c2O)c(OC)c1 | 27* | 25% | -1% | 5% | 0% | -2 | 0%
Clc1cc(Br)ccc1NCc1cccnc1 | 3 | 14% | -6% | -30% | -5% | 14 | .
O=C(c1cccnc1)c1cc2ccccc2[nH]1 | + | 0% | 3% | -10% | -4% | 3 | 6%
CON(C)S(=O)(=O)c1cccc(C(=O)NC2CCSc3ccccc32)c1 (configuration not stated) | 77* | -8% | -2% | 12% | 11% | 4 | -4%
Cc1cccc(Cn2nc(C)c(NC(=O)c3ccc(F)cc3)c2C)c1 | -11 | 5% | -7% | 17% | -2% | 1 | .
Cc1cccc(OCC(=O)Nc2ccc(-c3nc4cc(C)ccc4o3)c(O)c2)c1 | . | . | -1% | . | . | . | .
Cc1cc2n(n1)SC(Nc1cc(Cl)ccc1Cl)N2 (configuration not stated) | 35* | ? | -9% | 0% | 6% | 17 | 1%
CCCCSCCCNC(=O)CCCN1C(=O)c2ccccc2Sc2ncccc21 | 32* | -3% | -8% | 2% | 5% | 2 | 5%
Fc1c(F)c(-n2nnc3ccccc32)c(F)c(F)c1Cl | -22 | -1% | 0% | -23% | 0% | -6 | .
CCCCn1c(N)c(N(CC(C)C)C(=O)CCCc2nc3ccccc3c(=O)[nH]2)c(=O)[nH]c1=O | . | . | -2% | 2% | . | . | .
Nc1ncnc2c1ncn2[C@@H]1O[C@H](CNC(=O)[C@@H](N)Cc2ccc(C(=O)c3ccccc3)cc2)[C@@H](O)[C@H]1O | . | . | 0% | -11% | . | . | .
O=C(O)CNc1ncccc1[N+](=O)[O-] | -8 | 0% | -4% | 13% | 1% | -2 | .
O=C(NCCN1CCOCC1)C(=O)NCC1OCCN1S(=O)(=O)c1ccccc1 (configuration not stated) | 12* | . | 6% | 5% | -5% | 9 | -1%
Nc1ccc(N2CCCC2)c(S(=O)(=O)Nc2cccc(C(F)(F)F)c2)c1 | . | . | ? | -16% | . | . | .
CCN1C(=O)/C(=C/c2ccc(OC)c(OC)c2)N=C1SCC(=O)NCc1ccco1 | 26* | -1% | -2% | -11% | 9% | 1 | 3%
NC(=O)[C@@H]1CCCN1C(=O)c1ccc2nc(Cc3cccc(Cl)c3)oc2c1 | 24* | . | 6% | -14% | -6% | -2 | 0%
COCCOC(=O)c1c(C)oc2ccc(OC(=O)c3ccco3)cc12 | + | 1% | -4% | -9% | 3% | 12 | 5%
